The panel holds about 83,000 compounds, 20% with a hit somewhere; the sample as a whole holds those more often.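 Testing used 96-well plates and a 48-hour single-concentration exposure. Example: -40 means 40% of the starting cells died.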 Activity calls are given as the source filed them. The calls were made as follows: active = growth percent below 10; inactive = the rest.
Key:
Experiment in all cases: NCI-60 one-dose screen, 48 h (100 = growth as untreated, 0 = no growth, -100 = all killed)
Conditions in all cases: 10 µM unless noted
[1] = test system: NCI-H23 lung
[2] = test system: NCI-H226 lung
[3] = test system: NCI-H322M lung
[4] = test system: NCI-H460 lung
[5] = test system: HOP-92 NSCLC
[6] = test system: NCI-H522 lung
[7] = test system: A549/ATCC NSCLC
[8] = test system: 786-0 renal
[9] = test system: COLO 205 colon
[10] = test system: HOP-62 NSCLC

Measured: growth

O=C(c1nn(-c2ccccc2)c2c1CC(NCc1ccc(F)cc1)CC2)N1CCCCC1 (stereo not drawn)
inactive: [1] 95.3% | [2] 103% | [3] 98.2% | [4] 117% | [5] 92.5% | [6] 89.3% | [7] 103% | [8] 96.4% | [9] 108%

N=C(N)c1ccc(-c2ccc(-c3ccc(Cl)c(Cl)c3)s2)nc1
active: [3] -5.24% | [4] -61.6% | [6] -34.5% | [7] -45.6% | [8] -25.8% | [9] -40.5%
inactive: [1] 67.6% | [2] 86.9% | [10] 36.6%

CC(=O)O[C@H]1CC2CCC3C(CC[C@@]4(C)C3C[C@H]([N+]3(C)CCCCC3)[C@@H]4OC(C)=O)[C@@]2(C)C[C@@H]1N1CCCCC1 (stereo partly drawn)
inactive: [1] 102% | [2] 106% | [3] 110% | [10] 114% | [4] 111% | [6] 95.8% | [7] 101% | [8] 106% | [9] 104%

O=C(CN1C(=O)NC2NC(=O)NC21)N/N=C/c1ccccc1[N+](=O)[O-] (stereo not drawn)
inactive: [1] 106% | [2] 87.6% | [3] 106% | [4] 108% | [5] 115% | [6] 96.5% | [7] 110% | [8] 101% | [9] 120%

COC1=CC(c2ccc[nH]2)=N/C1=C\c1[nH]c(C)c(C(=O)OC(C)C)c1C
active: [1] -43.4% | [2] -27.4% | [3] -28.2% | [4] 0.0375% | [5] -33% | [6] -58.2% | [7] -21.2% | [8] -41.9% | [9] -80.5%

Cn1cc(C(=O)c2nc(-c3c[nH]c4ccccc34)no2)c2cc(F)ccc21
inactive: [1] 65.1% | [2] 75.7% | [3] 62.3% | [4] 14.1% | [5] 43.6% | [7] 40.6% | [8] 54.6% | [9] 34.7%
active: [6] 2.36%

Nc1n[nH]c2ccc([C@H]3[C@@H]4C5CCC(C5)[C@@H]4c4c(ccc5[nH]ncc45)N3S(=O)(=O)C3CC3)cc12 (stereo partly drawn)
inactive: [1] 16.3% | [3] 38.6% | [5] 67.7% | [7] 17.1% | [8] 31.3%
active: [2] -16.9% | [4] 5.9% | [6] 7.23% | [9] -0.398%

CCOC(=O)c1csc(NC(=O)COc2ccc(/C=C3\Oc4ccccc4C3=O)cc2)n1
inactive: [1] 86.5% | [2] 108% | [3] 95.4% | [4] 95.4% | [5] 102% | [6] 55.1% | [7] 88.7% | [8] 68.4% | [9] 112%

CC(=O)Oc1ccc(N2C(=O)C(Cl)=C(Nc3cccc(C(F)(F)F)c3)C2=O)cc1
inactive: [1] 100% | [2] 92.1% | [3] 98.6% | [4] 102% | [5] 99.7% | [6] 86% | [7] 93.9% | [8] 95.7% | [9] 93.4%

C=C(C)[C@@H]1CC[C@]2(CO)CC[C@]3(C)[C@H](CC[C@@H]4[C@@]5(C)CC[C@H](NCO)C(C)(C)[C@@H]5CC[C@]43C)[C@@H]12
active: [1] -20.9% | [3] -83.7% | [4] -86.1% | [6] -42.7% | [7] -45.7% | [8] -94% | [9] -57.1%
inactive: [2] 72.5% | [5] 42.2%

Cc1ccc(-c2nc(N3CCCNCC3)c3oc(-c4ccccc4)nc3n2)cc1
active: [1] 9.93% | [3] -70.4% | [10] -55.3% | [4] -67.9% | [6] -74.6% | [7] -87.8% | [8] -89.8% | [9] -80.9%
inactive: [2] 93.1%

Nc1c(C(=O)Nc2ccccc2F)sc2nc3c(cc12)CCCC3
inactive: [1] 51.2% | [2] 63.5% | [3] 63.1% | [4] 12% | [5] 11.9% | [6] 23% | [7] 39.5% | [8] 33.2% | [9] 13%

CC(=O)c1c(C)nc(SCC(=O)Nc2cccc(O)c2)n1-c1ccc(Cl)cc1
inactive: [1] 94.3% | [2] 107% | [3] 91.2% | [10] 105% | [4] 94.5% | [6] 83.9% | [7] 96.2% | [8] 102% | [9] 118%

Cn1ccnc1C(=O)/C=C/c1ccc(C(=O)Nc2ccccc2O)cc1
active: [4] 8.78% | [8] 9.95%
inactive: [1] 30.6% | [2] 63.4% | [3] 45.3% | [10] 12.7% | [6] 60.4% | [7] 31.2% | [9] 56.5%

NC(=O)c1cccc(-n2ccc3cc(NC(=O)c4ccc(N5CCOCC5)c(C(F)(F)F)c4)ccc32)n1
inactive: [1] 77.5% | [2] 66.3% | [3] 57.1% | [10] 44.5% | [4] 43.8% | [6] 58.9% | [7] 42.7% | [8] 19.1% | [9] 34.4%

CSc1oc(C)nc1[P+](c1ccccc1)(c1ccccc1)c1ccccc1
active: [9] 7.5%
inactive: [1] 30% | [2] 67.6% | [3] 99% | [10] 87.6% | [4] 37.3% | [6] 56.5% | [7] 61.8% | [8] 89.3%

CC(O)(c1ccccc1)C(c1ccccc1)C1CCCCN1 (stereo not drawn)
inactive: [1] 107% | [2] 102% | [3] 88.5% | [4] 103% | [5] 90.3% | [6] 95.1% | [7] 88.1% | [8] 103% | [9] 103%

COc1ccc(-c2cc(-c3cccnc3)nc3sc4c(=O)[nH]c(-c5ccc(Cl)cc5)nc4c23)cc1OC
inactive: [1] 98.8% | [2] 79.1% | [3] 104% | [4] 90.9% | [5] 75.1% | [6] 78.6% | [7] 82.8% | [8] 89.2% | [9] 91.2%

O=C1/C(=C\c2ccc3nccnc3c2)SC(=S)N1CCc1ccc(O)cc1
inactive: [1] 98.2% | [2] 96% | [3] 103% | [10] 108% | [4] 102% | [6] 65.9% | [7] 101% | [8] 60.6% | [9] 119%

CC(=O)n1nc(C(=O)OC(C)(C)c2ccccc2)c2ccccc21
inactive: [1] 94.2% | [2] 85.7% | [3] 87.9% | [4] 100% | [5] 94.1% | [6] 85.5% | [7] 91.8% | [8] 96.8% | [9] 107%

O=C1/C(=C/c2ccccc2O)CC/C1=C\c1ccccc1O
inactive: [1] 59.8% | [2] 82.9% | [3] 96.4% | [4] 68.9% | [5] 20% | [6] 56% | [7] 93.8% | [8] 54.3% | [9] 107%

CCCCCCCCCCCCCCCCCCOc1ccccc1CC(=O)OCC[N+](C)(C)C
inactive: [1] 40.2% | [2] 28.7% | [3] 66.5% | [4] 13.5% | [7] 11.5% | [8] 20.8%
active: [5] -14% | [6] 2.19% | [9] -67.3%

O=S(=O)(Nc1cc(Cl)ccc1Cl)c1ccc(-c2cnc(C3CC3)o2)cc1
active: [6] 0.738%
inactive: [1] 52.8% | [2] 40.3% | [3] 59.4% | [4] 24.8% | [5] 40.4% | [7] 45.2% | [8] 33% | [9] 43.5%

O=C(Nc1ccc(OS(=O)(=O)c2ccc(F)cc2)cc1)C1CCCCCC1
inactive: [1] 83.6% | [3] 106% | [10] 98.6% | [4] 95.5% | [5] 83.4% | [6] 81.2% | [7] 92.5% | [8] 96.6% | [9] 64.6%

O=C(Nc1cccc(-c2ccc(Cl)c(C(F)(F)F)c2)c1)C1CCN(Cc2cccc3cccnc23)CC1
inactive: [1] 48.2% | [3] 35.5% | [5] 30.2% | [8] 31.9%
active: [4] -87.2% | [6] -53% | [7] -30.8% | [9] -72.2%

O=C(Nc1nc2cc(C(=O)N3CCN(C(c4ccccc4)c4ccccc4)CC3)ccc2o1)c1ccc(NC2CCCCC2)c([N+](=O)[O-])c1
inactive: [1] 69.5% | [3] 59.4% | [4] 46.8% | [5] 73.3% | [6] 64.2% | [7] 56.1% | [8] 53.6% | [9] 79.7%

COc1ccc(C(=O)C/C(=C\c2ccc(Cl)cc2)C(=O)NCc2ccccc2)cc1
inactive: [1] 90.6% | [3] 84.5% | [10] 82.6% | [4] 74.4% | [5] 86.2% | [6] 60.7% | [7] 84.7% | [8] 99.2% | [9] 108%

CCNCCNc1cc(-c2ccc(C(F)(F)F)cc2)c(C#N)c2nc3ccccc3n12
active: [1] -83.7% | [3] -56.2% | [4] -81.4% | [5] -81.2% | [6] -69% | [7] -76.4% | [8] -96.2% | [9] -80.4%

c1ccc(-c2oc(-c3ccccc3)c(CN3CCCCC3)c2CN2CCCCC2)cc1
active: [5] 4.02% | [6] 2.64% | [9] 6.83%
inactive: [1] 26% | [3] 52.9% | [10] 54.2% | [4] 24.8% | [7] 56.2% | [8] 38.7%

Reference: PubChem BioAssay (NCI)
